# ChEMBL document CHEMBL3433997, “St. Jude Leishmania screening dataset” (2016)
# Target: Solute carrier family 2, facilitated glucose transporter member 1 (Homo sapiens) (UniProt P11166)
# Assay: ST_JUDE_LEISH: Cytotoxicity at 2uM final concentration against transgenic Leishmania Mexicana promastigotes LmGLUT1 that are glucose transport deficient and complemented with the human glucose transporter GLUT1. Activity is measured by DNA content using SYBR green in vitro
# Assay type: functional
# Solute carrier family 2, facilitated glucose transporter member 1 (Homo sapiens), sequence (P11166 whole entry): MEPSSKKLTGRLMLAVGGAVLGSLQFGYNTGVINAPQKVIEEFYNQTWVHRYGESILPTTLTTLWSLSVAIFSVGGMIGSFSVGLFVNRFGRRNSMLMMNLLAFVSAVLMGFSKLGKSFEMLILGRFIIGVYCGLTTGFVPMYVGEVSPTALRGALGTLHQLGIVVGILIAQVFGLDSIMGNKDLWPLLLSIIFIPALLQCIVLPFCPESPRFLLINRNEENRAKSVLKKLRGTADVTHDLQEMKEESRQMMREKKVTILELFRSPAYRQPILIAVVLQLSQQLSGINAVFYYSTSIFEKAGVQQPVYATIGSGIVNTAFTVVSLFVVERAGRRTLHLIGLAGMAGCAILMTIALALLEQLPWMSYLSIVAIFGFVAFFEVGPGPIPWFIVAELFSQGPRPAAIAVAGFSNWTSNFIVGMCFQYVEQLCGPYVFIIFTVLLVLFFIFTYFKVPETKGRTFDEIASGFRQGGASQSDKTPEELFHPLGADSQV
row,SMILES,inhibition [%]
1,COc1ccc(N2CCN(CCCCNC(=O)c3ccc(NC(=O)c4ccc(C(F)(F)F)cc4)cc3)CC2)c(OC)c1,9
2,CC(CCc1ccccc1)NCC(O)c1ccc2c3c(cccc13)C(=O)N2C (stereo not given),1.56
3,C=CC(=O)Nc1ccc(Cl)cc1C(O)c1ccccc1 (stereo not given),2.6
4,Cc1nc(NCCCn2ccnc2)cc(-c2cncc(-c3ccc(OC(F)(F)F)cc3)c2)n1,5.43
5,CCN(CC)CCCC(C)Nc1cc(C)nc2cc(Cl)ccc12 (stereo not given),0.9
6,N#CC(c1ccc(Br)cc1)c1ccc2c(C(F)(F)F)cc(C(F)(F)F)nc2n1 (stereo not given),4.94
7,CC(C)(C)c1ccc(NC(=O)c2ccc(CN3CCCN(Cc4cccc(C#N)c4)CC3)cc2)cc1,6.54
8,Cc1ccccc1NC(=O)NC1CCN(CCCCCNC(=O)/C=C/c2ccc(Cl)c(Cl)c2)CC1,1.77
9,COc1ccc(-c2nc3c(N)nc(N)nc3nc2-c2ccccc2Cl)cc1.COc1ccc(-c2nc3nc(N)nc(N)c3nc2-c2ccccc2Cl)cc1,9.91
10,CN1CCN(CCCNCc2cccc(Nc3nccc(Nc4ccc(Oc5ccccc5)cc4)n3)c2)CC1,1.12
11,Cc1cc(SC(C)(C)C)cc2c(Cl)c(C(N)=O)cnc12,89
12,CCCCNC(=O)C1CCCN(C(=O)c2ccc(O)c(-c3ccc(Cl)c(Cl)c3)c2)C1 (stereo not given),1.28
13,Cc1cccc(C(=O)Nc2ccnc(N3CCC(N(C)Cc4cccc(C#N)c4)CC3)c2)c1,4.5
14,COCCN(CCOC)c1ncc(-c2ccsc2)c(-c2nc(C)c(C)s2)n1,-1.28
15,Cc1cc(NC(=O)CCN2CCN(c3cccc(Cl)c3Cl)CC2)ccc1N1CCN(C(C)C)CC1,-0.22
16,COc1cccc(-c2nn(C)c3sc(C(=O)Nc4cccnc4)cc23)c1,0.24
17,O=C(Nc1cccc(-c2ccc(-c3nc4cc(C(F)(F)F)ccc4[nH]3)s2)c1)c1ccncc1,8.37
18,Cc1cc(NC(=O)Nc2ccc(I)c(OCCN(C)C)c2)ccc1Br,10.5
19,FC(F)(F)c1ccc2[nH]c(-c3cccc(-c4ccc(CNCC5CCCO5)cc4)c3)nc2c1 (stereo not given),11.3
20,CC(CN(C)C)C(=O)Nc1cccc(-c2cccc(-c3nc4ccccc4[nH]3)c2)c1 (stereo not given),-0.1

row,SMILES,inhibition [%]
1,CN1CCC(N2CCN(Cc3ccc(-c4cccc(-c5nc6ccccc6[nH]5)c4)cc3)CC2)CC1,0.9
2,COc1ccc(C2CCN(C#N)C2)cc1OC1CCCC1 (stereo not given),17
3,Cn1ncc2c3c(CCN4CCC(NCc5cc6c(cn5)OCC6)CC4)c(Cl)cnc3ccc21,0.52
4,COc1cc([N+](=O)[O-])ccc1NC(=O)Nc1ccc(OC(F)(F)F)cc1,1.06
5,COc1ccc(CNC2CCCC2)cc1-c1ccc(S(=O)(=O)NCCN2CCCC2)s1,1.79
6,COc1ccc2cc(C(C)NC3CCN(c4cccc(NC(=O)c5ccncc5)c4)CC3)ccc2c1 (stereo not given),0.03
7,CC(C)COc1ccc(Cl)cc1Cc1nc(-c2nc3ccc(CN4CCCC4)cc3[nH]2)co1,2.58
8,COc1cc(F)c2nccc([C@@H](O)CN3CCC(NCc4ccc5c(n4)NC(=O)CS5)CC3)c2c1,-0.92
9,Cc1cc(NC(=O)c2ccc(-c3ccccc3)cc2)no1,4.35
10,CCOc1c(OC)ccc2c1CCN(CCN1CCC(CNC(=O)c3ccc(-c4ccc(C(F)(F)F)cc4)cc3)CC1)C2,-1.88
11,O=C(NCCN1CCCCC1)c1cc2cc(-c3ccccc3)ccc2n1S(=O)(=O)c1ccccc1,71.9
12,Cc1cc(N2CCCN(CC3CCCCC3)CC2)nc(Nc2ccc(Br)cc2)n1,1.81
13,Cc1cc2c(cc1C(F)(F)F)N(C(=O)Nc1ccc(C(=O)NCCN3CCCC3)cc1)CC2,1.29
14,OCCN1CCN(c2nc(Nc3cccc(F)c3)c3cnn(-c4ccccc4)c3n2)CC1,3.91
15,CCCN(Cc1nnc(-c2ccco2)o1)C(=O)C1CCCN(C(=O)c2ccc(Cl)cc2)C1 (stereo not given),1.85
16,CCC(CC)n1c(C)cc2c3c(N)nc(N)nc3ccc21,89.4
17,CCc1c[nH]c2c(N3CCCS3(=O)=O)cc(C(=O)N[C@@H](Cc3ccccc3)[C@H](O)CNC(C)(C)CCCC(C)C)cc12,1.92
18,CCCNCc1ccc(-c2ccc(CNC3Cc4ccccc4C3)cc2)nc1,-0.04
19,CCCC(C)n1ccc2c3c(N)nc(N)nc3ccc21 (stereo not given),47.3
20,Cc1cccc2nc(-c3cccc(-c4cccc(CNCCc5ccncc5)c4)c3)[nH]c12,-1.47
